# Sampled rows, rich in hits. Any-hit rate of the full collection: about 7.5%.
# NPC1 prom act = activators of NPC1 promoter | Huh7 NPC1 promoter luciferase reporter, 24 h | Potency, µM (series often up to 9.22 µM), for inactives: top-dose activation, most hits filed as activators | hit rate 2.4% among 320,000 | AID 485313; also: % of control where 0% means no effect; nearly all actives have a fitted effect of over 60% in size
#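 Stable NPC1-promoter luciferase Huh7 line; cpd (DMSO) 24 h, 37 °C, 5% CO2; Amplite luciferase reagent 10 min RT; luminescence readout. qHTS format.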
# FLuc modulator = inhibits or activates purified firefly luciferase, miR-21 counter-screen; P08659; purified FLuc, Km substrates, luminescence inhibition; Potency, µM (series often up to 57.5 µM), for inactives: at the highest dose activity change, negative = inhibition, usual class: inhibitors; hit rate 6.9% among 360,000;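 also: plate controls were vehicle for no effect and reference inhibitor for full effect; nearly all actives have a fitted effect of over 55% in size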
# Target sequence (P08659 whole entry, looked up): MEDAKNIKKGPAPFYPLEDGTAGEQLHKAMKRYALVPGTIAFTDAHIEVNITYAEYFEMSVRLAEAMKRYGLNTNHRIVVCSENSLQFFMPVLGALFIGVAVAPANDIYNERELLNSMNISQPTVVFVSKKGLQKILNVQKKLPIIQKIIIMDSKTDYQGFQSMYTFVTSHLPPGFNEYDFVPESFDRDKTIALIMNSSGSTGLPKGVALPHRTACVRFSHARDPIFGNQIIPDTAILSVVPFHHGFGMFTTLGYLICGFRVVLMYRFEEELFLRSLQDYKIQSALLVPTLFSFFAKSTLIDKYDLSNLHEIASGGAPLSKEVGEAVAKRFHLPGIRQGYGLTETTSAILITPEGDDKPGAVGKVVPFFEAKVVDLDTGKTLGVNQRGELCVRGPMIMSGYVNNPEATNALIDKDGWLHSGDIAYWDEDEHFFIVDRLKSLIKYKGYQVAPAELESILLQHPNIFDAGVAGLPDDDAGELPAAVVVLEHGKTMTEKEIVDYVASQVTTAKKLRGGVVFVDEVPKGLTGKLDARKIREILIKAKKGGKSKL
#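 Biochemical qHTS of compounds, final roughly 60 µM downward over six points, against 10 nM purified firefly luciferase using Km concentrations of substrates (10 uM D-luciferin, 10 uM ATP) in Tris acetate pH 7.5 buffer; luminescence output.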
# ELG1 genotoxic = induces genotoxicity in HEK293T cells with luciferase-tagged ELG1; HEK293T ELG1-luciferase reporter, luminescence, 16 h; hit rate 1.3% among 330,000; Potency, µM (doses to about 46 µM), for the others: at the highest dose activity change, positive = activation, hits mostly activators; also: % of control where 0% means no effect; nearly all actives have a fitted effect of over 60% in size
#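 HEK293T cells expressing luciferase-tagged ELG1 were exposed to compound or DMSO vehicle for 16 hr at 37 °C and 5% CO2. Luciferase activity was then measured with ONE-Glo after 30 min at room temperature.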
# KinaseGlo FLuc = counter-screen: inhibitors of Kinase-Glo firefly luciferase | hit rate 0.28% among 200,000 | Potency, µM (titrated, usually from 38.3 µM), inactives show at the top dose activity change, negative = inhibition, actives largely listed as inhibitors | Kinase-Glo luciferase, ATP luminescence, 8 min; also: % is scaled to controls: 0 for no effect and ±100 for the full control effect; nearly all actives have a fitted effect of over 60% in size
#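 Compounds were added to a substrate mix at pH 7.2 (50 mM imidazole, 10 uM ATP, within the enzyme's linear range), followed by Kinase-Glo detection reagent; luminescence was measured after 8 minutes at ambient temperature.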
# SMN2 splice enh = enhancers of SMN2 splice variant expression | HEK293 SMN2-luciferase splicing reporter, luminescence, 30-36 h | Potency, µM (highest dose often 46.1 µM), inactives show at the top dose activity change, positive = activation, usual class: activators | hit rate 2.8% among 210,000; also: % of control where 0% means no effect; nearly all actives have a fitted effect of over 55% in size
#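 qHTS luciferase splicing reporter: luminescence rises when SMN2 exon 7 is included in transfected HEK293 cells. Compound exposure lasted 30-36 h at 37C, with 4.5 mM final sodium butyrate as control, followed by a ONE-Glo read.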
# Rab9 prom act = Rab9 promoter activation; Huh7 Rab9 promoter-luciferase reporter, luminescence, 24 h; Potency, µM (titrated, usually from 9.22 µM), without a hit: top-dose activation, negative = inhibition, hits mostly activators; hit rate 2.8% among 320,000; AID 485297; also: % of control where 0% means no effect; nearly all actives have a fitted effect of over 60% in size
#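 Measured in stably transfected Huh7 cells bearing a Rab9 promoter–luciferase construct: 24 h compound treatment at 37 °C, followed by luminescence detection.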
# * hit, by the source's call; ? = inconclusive; nt = not tested or not shown; ! = not confirmed by another sample; [ ] = dose if it differs, or a comment. Calls follow the shape of the dose curve; as a rule, active = well fitted curve in the direction sought with a large enough effect; inconclusive = small, poorly fitted or top-dose-only effect, or another doubt; inactive = no such curve, though single readings can be large; an effect the other way counts as inactive or inconclusive. Potency is read from the fitted curve at half-maximal effect.
SMILES,NPC1 prom act,FLuc modulator,ELG1 genotoxic,KinaseGlo FLuc,SMN2 splice enh,Rab9 prom act
CCC(C)Sc1ccc([C@H]2N[C@@](C)(C(=O)OC)[C@H]3C(=O)N(C)C(=O)[C@@H]23)cc1 (stereo partly specified),nt,nt,3.0%,nt,nt,nt
COc1ccc(OC(=O)c2cc(-c3ccc4c(c3)OCCO4)on2)cc1,nt,7.57µM*,nt,nt,nt,nt
CCN(CC)CCn1c(-c2ccccc2)nc2c(NC3CCCCC3)nc(C)nc21,nt,nt,nt,-2.7%,-8.4%,nt
COc1ccccc1C(=O)Oc1ccc(C(C)C)cc1,-2.5%,9.53µM*,?,0.4%,-7.4%,-0.9%
CC(C)c1ccc(OC(=O)c2cc(-c3ccc4c(c3)OCCO4)on2)cc1,nt,-18.8%,nt,nt,nt,nt
CC1S/C(=N/N=C/c2cccs2)NC1=O (stereo unspecified),0.2%,?,14.4%,nt,nt,2.3%
O=C(Oc1ccc2ccccc2c1)C1CCC1,-2.0%,23.9µM*,0.3%,nt,nt,0.0%
CCC1Oc2ccccc2N(CC(=O)NCCN2C(C)CCCC2C)C1=O (stereo unspecified),-0.9%,0.3%,-0.6%,1.0%,10µM*,-1.5%
Cc1ccccc1Cn1cc(NC(=O)c2cc(-c3ccc(Cl)cc3)on2)cn1,nt,6.1%,nt,nt,-2.6%,nt
Cc1ccc(S(=O)(=O)N2CCN(C(=S)NCC3CCCO3)CC2)cc1 (stereo unspecified),-0.5%,-1.3%,-0.9%,nt,nt,-3.8%
COc1ccccc1NC(=O)Nc1ccc(CC#N)cc1,?,21.3µM*,?,nt,nt,?
Cc1csc(NS(=O)(=O)c2ccc(Cl)cc2)n1,-4.2%,0.5%,-5.4%,nt,nt,8.7%
Cc1cc(C)n(-c2ccc(C(=O)Nc3ccc(S(=O)(=O)N(C)C)cc3)cc2)n1,-2.2%,3.8%,-6.9%,0.5%,-67.6%,-0.4%
Cc1ccccc1-c1nnn(Cc2ccc(F)cc2Cl)n1,15.9%,16.9µM*,8.8%,nt,nt,-1.3%[1.84 µM]
O=C(Nc1ccccc1)c1ccn[nH]1,3.55µM*,10.7µM*,?,-19.9%,12.6µM*,2.51µM*
c1coc(C2Nc3cccc4cccc(c34)N2)c1,8.3%,26.9µM*,-2.6%,-7.7%,16.8%,17.9%
CCOc1ccc2ccccc2c1/C=N/NC(=O)c1ccc(C)nc1,0.1%,4.78µM*,6.1%,nt,nt,2.8%
CCc1ccc(OCC(=O)NC(=S)Nc2ccc(F)cc2)c(Br)c1,0.1%,?,12.4%,-2.4%,-16.3%,-2.3%
Cc1cccc(OCC(=O)Nc2nc3ccc([N+](=O)[O-])cc3s2)c1,-3.3%,-8.4%,-3.1%,2.7%,-17.9%,-6.3%
COc1cccc(CC(=O)Nc2ccc3nc(C)sc3c2)c1,27.6%,16.9µM*,17.1%,2.5%,5.9%,14.1%
CC(=O)c1ccc(NC(=O)c2ccn[nH]2)cc1,2µM*,9.53µM*,10.3µM*,-27.8%,11.2µM*,3.55µM*
COc1ccc(-c2nc3c(-c4ccccc4)cnn3cc2C)cc1F,10.6%,-16.0%,6.5%,4.6%,nt,21.0%
CCn1c(C)nc2cc(C(=O)N/N=C(\C)c3ccccc3O)ccc21,?,13.5µM*,4.9%,6.6%,?,?
NC(N)=NC(=O)c1nc(Cl)c(N2CCCCCC2)nc1N,?,4.26µM*,16.4µM*,-2.8%,8.2%,?
Nc1c(-c2ccccc2)cnc2ncnn12,0.2%,1.3%,2.0%,-3.9%,-1.7%,-6.5%
SMILES,NPC1 prom act,FLuc modulator,ELG1 genotoxic,KinaseGlo FLuc,SMN2 splice enh,Rab9 prom act
COc1cccc(-c2nc(SCC(=O)NCC3CCCO3)c(-c3ccc(Cl)cc3)[nH]2)c1 (stereo unspecified),nt,-10.3%,nt,nt,-8.5%,nt
Cc1ccc(C2=NN3C(=O)c4ccccc4C3C2)cc1 (stereo unspecified),?,16.9µM*,?,nt,nt,?
COc1ccc(OCc2cc(C(=O)N(C)CCC3CCOCC3)no2)c(Cl)c1,?,16.9µM*,?,nt,nt,?
C=CCOc1ccc(C=Nc2ccc(OC)cc2)c(O)c1,-0.2%,8.49µM*,1.2%,nt,nt,-11.1%
CC(NC(=O)c1ccccc1)C(=O)OCC(=O)c1ccc(Br)cc1 (stereo unspecified),-1.8%,-9.9%,6.1%,nt,nt,17.3%
Cc1cc(C(=O)NC2CC(C)(C)Cc3c2cnn3-c2ccc(F)cc2)no1 (stereo unspecified),1.5%,?,4.8%,nt,nt,?
CCCC(=O)Nc1ccc(-c2cnc(-c3ccc(NC(=O)CCC)cc3)nc2)cc1,-4.1%,9.1%,4.3%,nt,nt,1.8%
O=C1/C(=C/c2ccco2)Cc2ccccc21,-1.6%,13.5µM*,?,-4.3%,-1.2%,0.0%
N#Cc1ccc(/C=C/C(=O)c2cccnc2)cc1,-11.4%,-12.7%,?,0.5%,2.3%,1.4%
CC1CCCC(NC(=S)NC(=O)c2ccco2)C1C (stereo unspecified),nt,nt,1.3%,nt,nt,nt
CCSc1nnc(NC(=O)CCCOc2ccc(C)cc2)s1,-2.5%,1.9%,-13.4%,0.9%,1.4%,-0.2%
CCOC(=O)c1cnc2c(c(C)nn2C)c1Oc1cc(Cl)cc(Cl)c1,-1.9%,2.7%,-10.7%,nt,nt,2.3%
CC(C)(C)c1ccc(-c2nc(C=O)c3ccccn23)cc1,2.2%,15.1µM*,1.0%,-0.3%,-14.0%,4.1%
COc1ccccc1-c1cnn2c(NC3CCCC3)cc(C)nc12,?,1.9µM*,?,nt,nt,2.82µM*
N/C(=N\O)c1ccc(NC(=O)c2ccc(Br)o2)cc1,?,16.9µM*,23.1µM*,-14.5%,18.5%,?
CC(C)c1ccc(NC(=O)c2ccc(NC3=NC4CS(=O)(=O)CC4S3)cc2)cc1 (stereo unspecified),-1.3%,?,3.9%,nt,nt,5.3%
CN(C(=O)CN1C(=O)/C(=C/c2ccc(F)cc2)SC1=S)C1CCS(=O)(=O)C1 (stereo unspecified),-1.8%,?,-0.1%[9.26 µM],nt,nt,-3.9%
O=C1c2cccc3c(N4CCCCC4)ccc(c23)C(=O)N1c1cccc(O)c1,0.2%,19µM*,12.5%,2.0%,-10.1%,0.2%
O=C(Nc1ccc2nn(-c3ccccc3)nc2c1)c1cccnc1,3.55µM*,?,11.2%,-1.5%,-3.8%,?
Cn1c(N)c(C(=O)COC(=O)CCOc2ccc(C(C)(C)C)cc2)c(=O)n(C)c1=O,-3.4%,21.3µM*,3.9%,-1.0%,8.7%,8.0%
CCOc1cccc(Nc2nn(-c3ccc(OC(F)(F)F)cc3)nc2C(C)=O)c1,nt,6.5%,nt,nt,7.6%,nt
Cc1ccc(-n2cc(CNCCN3CCOC3=O)c(-c3cccc(C)c3)n2)cc1,-4.0%,-16.2%,1.7%,-0.2%,nt,-2.6%
COc1ccc(OCc2cc(C(=O)N3CCOCC3)no2)c(Cl)c1,1.58µM*,6.75µM*,18.3µM*,nt,nt,1.41µM*
CCc1ccc(/C=C/C(=O)C2C(=O)c3ccccc3C2=O)cc1,?,0.426µM*,0.8%,-12.5%,?,?

# Screening data (PubChem)
